Results filed as inconclusive are left out. Calls of active or inactive are those of the source. The call rests on the fitted dose curve; in most records, active means well fitted curve in the direction sought with a large enough effect; inconclusive means small, poorly fitted or top-dose-only effect, or another doubt; inactive means no such curve, though single readings can be large; an effect the other way counts as inactive or inconclusive.
How the values were obtained:
[1] = P-glycoprotein substrates identified in KB-8-5-11 adenocarcinoma cell line, qHTS therapeutic library screen (AID 1346987); further: nearly all actives have a fitted effect of over 65% in size; further: potency means the concentration at half of the fitted maximal effect
Outline: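 Human cervical adenocarcinoma KB-8-5-11 cells, selected in colchicine to over-express P-gp and assayed without it, were exposed for 72 h to titrated compounds. An ATP-based luminescent viability signal gave AC50.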

[2] = tested on: KB-3-1; test: Cytotoxic Profiling of Annotated Libraries Using Quantitative High-Throughput Screening (AID 1296008); conditions: Five cell lines viability, CellTiter-Glo ATP luminescence, 48-72 h; max response: hits give low values; further: nearly all actives have a fitted effect of over 60% in size; further: potency means the concentration at half of the fitted maximal effect; on max response: on the % scale 0 is the no-effect control and ±100 the full control effect
Outline: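 Compounds were pin-transferred onto cells and incubated 48 or 72 hr at 37 degree Celsius, 95% humidity. CellTiter-Glo was added, plates sat 10 min at room temperature, then ATP-coupled luminescence was imaged as the viability read-out.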

[3] = tested on: astro; test: Drug repurposing screens with cells derived from glioblastoma tumor samples (AID 1345199); conditions: viability, ATP luminescence, 48 h; series mostly up to 45.9 µM; further: nearly all actives have a fitted effect of over 40% in size; further: potency means the concentration at half of the fitted maximal effect
Outline: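 Primary testing used CD133+ neurospheres from four GBM patients, seven concentrations, 48 h exposure and ATP-based viability; confirmation added three slower-growing patient lines.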

[4] = qHTS Assay for Identifying Gametocytocidal Compounds (AID 743244);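 further: on the % scale 0 is the no-effect control and ±100 the full control effect; actives lower the fluorescent signal which means gametocytes are killed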; conditions: P. falciparum 3D7 stage III-V gametocytes, alamarBlue, 72 h; max response: hits give low values
Outline: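 P. falciparum 3D7 stage III–V gametocytes (20,000 cells/well) were exposed to compounds for 72 h at 37 °C, 5% CO2. AlamarBlue was then added for 24 h; decreased resorufin fluorescence (Ex 525/Em 598 nm) indicated loss of viability.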

[5] = target: Glutathione peroxidase 1 (Homo sapiens) (UniProt P07203); test: Primary qHTS Assay for Inhibitors of Recombinant Selenoprotein Glutathione Peroxidase 1 (GPX1) (AID 1845191); further: nearly all actives have a fitted effect of over 65% in size
Glutathione peroxidase 1 (Homo sapiens), sequence (P07203 whole entry, looked up): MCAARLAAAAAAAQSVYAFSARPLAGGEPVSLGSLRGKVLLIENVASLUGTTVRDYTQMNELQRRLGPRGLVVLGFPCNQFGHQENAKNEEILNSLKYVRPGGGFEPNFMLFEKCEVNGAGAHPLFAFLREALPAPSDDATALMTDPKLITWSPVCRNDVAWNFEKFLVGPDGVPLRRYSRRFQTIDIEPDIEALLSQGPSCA
Outline: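 GPX1 10 nM, GR 100 nM, GSH 1 mM, NADPH 0.5 mM, CHP 0.5 mM (final). 30-min cpd preincubation, RT. Ex340/Em450 read t=0, t=15 min.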

[6] = target: Phospholipid hydroperoxide glutathione peroxidase GPX4 (Homo sapiens) (UniProt P36969); test: Primary qHTS Assay for Inhibitors of Recombinant Selenoprotein Glutathione Peroxidase 4 (GPX4) (AID 1845192); further: nearly all actives have a fitted effect of over 65% in size
Phospholipid hydroperoxide glutathione peroxidase GPX4 (Homo sapiens), sequence (P36969 whole entry, looked up): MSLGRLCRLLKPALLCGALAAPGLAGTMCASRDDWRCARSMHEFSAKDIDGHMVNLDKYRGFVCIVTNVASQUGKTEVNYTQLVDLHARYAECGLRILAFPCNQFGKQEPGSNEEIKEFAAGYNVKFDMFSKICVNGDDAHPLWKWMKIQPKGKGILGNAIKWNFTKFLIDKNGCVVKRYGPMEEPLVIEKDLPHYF
Outline: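 qHTS, GR-coupled: GPX4 200 nM + cpd 30 min RT → GSH 1 mM, NADPH 0.5 mM, GR 100 nM → CHP 0.5 mM start; fluor 340/450 at t0 and t15 min; no-enzyme wells as control.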

[7] = tested on: Zika virus NS2B-NS3 protease (linked construct); test: Primary screen NINDS Rhodamine qHTS for Zika virus inhibitors (AID 1347160); further: on the % scale 0 is the no-effect control and ±100 the full control effect; nearly all actives have a fitted effect of over 55% in size
Outline: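 Each compound, titrated, sat 15 min with 25 nM linked protease before 1.5 microM Rhodamine110 substrate went in. Fluorescence gain over the next 15 min, in pH 8.0 Tris with Tween 20, gave Hill-fitted curves.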

[8] = target: Calcium and integrin-binding protein 1 (Homo sapiens) (UniProt Q99828); test: Primary qHTS for Identification of Calcium Integrin Binding Protein 1 (CIB1) Competitor (AID 1508620);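 further: GST tagged CIB1 binding a fluorescein labelled alphaIIb integrin peptide tracer; top concentration of the series differs between compounds; on the % scale 0 is the no-effect control and ±100 the full control effect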
Calcium and integrin-binding protein 1 (Homo sapiens), sequence (Q99828 whole entry, looked up): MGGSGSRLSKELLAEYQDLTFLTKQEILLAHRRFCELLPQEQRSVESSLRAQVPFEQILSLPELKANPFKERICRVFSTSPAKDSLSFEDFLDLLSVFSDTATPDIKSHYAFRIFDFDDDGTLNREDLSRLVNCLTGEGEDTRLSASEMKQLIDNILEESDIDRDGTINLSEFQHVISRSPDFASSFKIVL
Outline: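 Fluorescence polarization competition: CIB1-GST (1 uM final) preincubated with compound 15 min at room temperature, then FITC-labeled alphaIIb peptide (100 nM final) added for another 15 min. Polarization read at Ex 480/Em 540.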

[9] = target: Luciferin 4-monooxygenase (Photinus pyralis) (UniProt P08659); test: Primary firefly luciferase (FLuc) qHTS assay for identification of artifact compounds. (AID 1845220); conditions: outcome: dose series up to 54.1 µM unless noted; further: nearly all actives have a fitted effect of over 60% in size
Outline: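 qHTS, 15 min compound preincubation with substrate (10 uM luciferin, 10 uM ATP) at RT, then 10 nM FLuc; 5 min; luminescence; % inhibition vs no-enzyme/DMSO controls, 4-parameter Hill fit.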

[10] = Primary fluorescence-based thiol-reactive (MSTI) qHTS assay for identification of artifact compounds. (AID 1845221);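 further: thiol-reactive compounds lower the probe fluorescence signal; nearly all actives have a fitted effect of over 65% in size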
Outline: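 qHTS titration of compound; 4 uM MSTI, PBS pH 7.4, 2% DMSO; 1 h RT, dark; fluorescence 525/598 nm; normalized to Acetyl-MSTI and MSTI; 4-parameter Hill fit.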

[11] = tested on: Nanoluciferase (engineered Oplophorus gracilirostris luciferase); test: Primary Nanoluciferase (NLuc) qHTS assay for identification of artifact compounds. (AID 1845222)
Outline: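 Luminescence read-out of secreted NLuc in S16 cell conditioned medium (1:55); compounds tested with 15 min RT preincubation, then Nano-Glo substrate 1:100, 5 min. % inhibition vs no-enzyme and DMSO controls, 4-parameter Hill fit.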

[12] = Primary redox qHTS assay for identification of artifact compounds. (AID 1845223);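 further: 0% = DMSO and 100% = reference compound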
Outline: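 Redox-cycling detection via DTT (250 uM final) oxidation coupled to Amplex Red (25 uM)/HRP (250 mU/mL) in HBSS. 15 min preincubation plus 30 min after DTT, room temperature. Ex/Em 525/598 nm; 4-parameter Hill fit against DMSO and 10 uM DA3003.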

[13] = tested on: CASKI; test: Primary qHTS to identify gynecologic anti-cancer compounds using libraries of approved drugs and bioactive compounds (AID 1345084); conditions: Gynecologic cancer cell panel viability, ATPlite luminescence, 48 h; series mostly up to 57.5 µM; further: on the % scale 0 is the no-effect control and ±100 the full control effect; nearly all actives have a fitted effect of over 55% in size
Outline: (§1)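 Cells, 1,000 per well, were allowed to settle for 16 h at 37 C before compound addition. Five concentrations were tested for 48 h, and viability was read by ATPlite luminescence after 15 min at room temperature.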

[14] = tested on: JEG-3; test: as above; conditions: Gynecologic cancer cell panel viability, ATPlite luminescence, 48 h; series mostly up to 57.5 µM
Outline: as §1

[15] = tested on: OV90; test: as above; conditions: Gynecologic cancer cell panel viability, ATPlite luminescence, 48 h; series mostly up to 57.5 µM
Outline: as §1

C[C@@H]1[C@@H]2Cc3ccc(O)cc3[C@@]1(C)CCN2CCc1ccccc1
active: Potency [1] 12600 nM
inactive: max response [2] -19% | Potency [3]

CC(C)=CCN1CC[C@]2(C)c3cc(O)ccc3C[C@H]1[C@H]2C
inactive: max response [4] 2.13% | Potency [5] | Potency [6] | max response [2] -17.1% | Potency [3]

CC(=O)O[C@H]1C[C@H](O[C@H]2[C@@H](O)C[C@H](O[C@H]3[C@@H](O)C[C@H](OC4CC[C@@]5(C)C(CC[C@@H]6[C@@H]5CC[C@]5(C)[C@@H](C7=CC(=O)OC7)[C@@H](O)C[C@]65O)C4)O[C@@H]3C)O[C@@H]2C)O[C@H](C)[C@H]1O[C@@H]1O[C@H](CO)[C@@H](O)[C@H](O)[C@H]1O (stereo partly drawn)
inactive: max response [4] 7.87%
active: Potency [1] 1300 nM | Potency [2] 1300 nM | Potency [3] 708 nM

COc1cc(C[C@H](C)N)c(OC)cc1Br
inactive: max response [4] -8.52% | Potency [1] | max response [2] -6.95% | Potency [3]

C=CCC1([C@@H](C)CCC)C(=O)NC(=O)NC1=O
inactive: max response [4] 0.546% | max response [2] -4.55% | Potency [3]

CNC(C)CC1CCCCC1 (stereo not drawn)
inactive: max response [4] -3.52% | Potency [1] | Potency [5] | Potency [6] | max response [2] -19.8% | Potency [3]

COC(=O)[C@H]1[C@@H](OC(=O)c2ccccc2)C[C@@H]2CC[C@H]1N2C
inactive: max response [4] -15.4% | Potency [5] | Potency [6] | max response [2] 1.68% | Potency [3]

N#Cc1ccc(N2CCN(C(=O)COc3ccc4[nH]cc(CCN)c4c3)CC2)cc1
inactive: Potency [1] | Potency [7] | Potency [8] | Potency [5] | Potency [6] | outcome [9] | Potency [10] | Potency [11] | Potency [12] | max response [2] -19.2% | Potency [13] | Potency [14] | Potency [15]

Reference: PubChem BioAssay (NCATS)
